From PubChem BioAssay (NCI)
This is part of a sample that, as a whole, favours compounds with a hit. Of some 79,000 tested, about 15% had one in any assay. A number with no mark means an inactive call. Calls of active or inactive are those of the source. Cut-off read from the data, not from the text of the source: active = growth inhibition above about 70%; inactive = the rest.

What was measured:
[1] = NCI Yeast Anticancer Drug Screen. Data for the rad50 strain (AID 155);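 note: 0% = growth of vehicle-only cultures of the same strain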; conditions: S. cerevisiae rad50 strain growth inhibition, stronger effect = higher value
Outline: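 Cells are treated with compound, grown, and their growth is then scored against vehicle-only cultures of the same repair-deficient yeast strain.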

[2] = NCI Yeast Anticancer Drug Screen. Data for the mec2-1 strain (AID 157); conditions: S. cerevisiae mec2-1 strain, stronger effect = higher value
Outline: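 Each compound was tested on mec2-1 yeast, a strain altered in DNA damage repair or cell cycle control. Growth inhibition is reported relative to vehicle.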

[3] = NCI Yeast Anticancer Drug Screen. Data for the sgs1 mgt1 strain (AID 161);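 note: 0% = growth of cultures given vehicle only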; conditions: S. cerevisiae sgs1 mgt1 strain, stronger effect = higher value
Outline: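 Read-out: growth inhibition vs vehicle controls. Cells: mutant yeast strain deficient in DNA damage repair.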

[4] = NCI Yeast Anticancer Drug Screen. Data for the cln2 rad14 strain (AID 165);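 note: 0% = growth equal to vehicle treated cultures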; conditions: S. cerevisiae cln2 rad14 strain, stronger effect = higher value
Outline: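 Test compounds were added to cln2 rad14 yeast cultures; inhibition of growth was then determined by comparison with vehicle treatment.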

[5] = NCI Yeast Anticancer Drug Screen. Data for the bub3 strain (AID 167); conditions: S. cerevisiae bub3 mutant strain, stronger effect = higher value
Outline: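 Part of a panel of yeast mutants defective in DNA damage repair or cell cycle regulation. Each strain is grown with compound, and inhibition is calculated relative to solvent-treated cultures.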

[6] = NCI Yeast Anticancer Drug Screen. Data for the mlh1 rad18 strain (AID 175); conditions: S. cerevisiae mlh1 rad18 strain growth inhibition, stronger effect = higher value
Outline: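 Inhibition values reflect reduced growth of mutant yeast versus vehicle-treated controls following compound exposure; the mutations affect DNA damage repair.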

[7] = at 5.0 µM (retest, dose inferred, filed as 0.5)
[8] = at 50.0 µM (retest, dose inferred, filed as 5.0)

CC(C)COC(=O)c1ccc(N=Cc2ccc(C=Nc3ccc(C(=O)OCC(C)C)cc3)cc2)cc1
growth inhibition [1, 7]: 25% | growth inhibition [1, 8]: 25% | growth inhibition ([1]; at 50.0 µM): 31.6% | growth inhibition [2, 7]: 16% | growth inhibition [2, 8]: 16% | growth inhibition ([2]; at 50.0 µM): -34.1% | growth inhibition [3, 7]: 14% | growth inhibition [3, 8]: 14% | growth inhibition ([3]; at 50.0 µM): -10.2% | growth inhibition [4, 7]: 7% | growth inhibition [4, 8]: 7% | growth inhibition ([4]; at 50.0 µM): 1.75% | growth inhibition [5, 7]: 9% | growth inhibition [5, 8]: 9% | growth inhibition ([5]; at 50.0 µM): -20.8% | growth inhibition [6, 7]: -1% | growth inhibition [6, 8]: -1% | growth inhibition ([6]; at 50.0 µM): -12.3%

CC(=O)c1ccc2c(c1)CC1(C2)Cc2ccccc2C1=O (stereo not given)
growth inhibition [1, 7]: -5% | growth inhibition [1, 8]: -16% | growth inhibition ([1]; at 50.0 µM): -2.15% | growth inhibition [2, 7]: -1% | growth inhibition [2, 8]: 0% | growth inhibition ([2]; at 50.0 µM): 1.15% | growth inhibition [3, 7]: 11% | growth inhibition [3, 8]: 24% | growth inhibition ([3]; at 50.0 µM): 7.8% | growth inhibition [4, 7]: 2% | growth inhibition [4, 8]: -13% | growth inhibition ([4]; at 50.0 µM): -10.6% | growth inhibition [5, 7]: 25% | growth inhibition [5, 8]: 84% (active) | growth inhibition ([5]; at 50.0 µM): 84.3% (active) | growth inhibition [6, 7]: -4% | growth inhibition [6, 8]: -9% | growth inhibition ([6]; at 50.0 µM): 10%

COc1ccc(Cl)c(-c2cc(OC)c(N=N/C(=N/Nc3ccc([N+](=O)[O-])cc3)c3ccc([N+](=O)[O-])cc3)cc2Cl)c1
growth inhibition [1, 7]: 95% (active) | growth inhibition [1, 8]: 19% | growth inhibition ([1]; at 50.0 µM): 70.9% (active) | growth inhibition [2, 7]: 98% (active) | growth inhibition [2, 8]: 4% | growth inhibition ([2]; at 50.0 µM): 45.5% | growth inhibition [3, 7]: 44% | growth inhibition [3, 8]: -18% | growth inhibition ([3]; at 50.0 µM): 60.2% | growth inhibition [4, 7]: 74% (active) | growth inhibition [4, 8]: 0% | growth inhibition ([4]; at 50.0 µM): 50.2% | growth inhibition [5, 7]: 99% (active) | growth inhibition [5, 8]: 5% | growth inhibition ([5]; at 50.0 µM): 44.5% | growth inhibition [6, 7]: 98% (active) | growth inhibition [6, 8]: 17% | growth inhibition ([6]; at 50.0 µM): 76.1% (active)

O/N=C1/CCCC/C1=C\c1ccc(Cl)c(Cl)c1
growth inhibition [1, 7]: 5% | growth inhibition [1, 8]: 99% (active) | growth inhibition ([1]; at 50.0 µM): 98.8% (active) | growth inhibition [2, 7]: 1% | growth inhibition [2, 8]: 99% (active) | growth inhibition ([2]; at 50.0 µM): 99.3% (active) | growth inhibition [3, 7]: 28% | growth inhibition [3, 8]: 100% (active) | growth inhibition ([3]; at 50.0 µM): 99.2% (active) | growth inhibition [4, 7]: -6% | growth inhibition [4, 8]: 99% (active) | growth inhibition ([4]; at 50.0 µM): 99.2% (active) | growth inhibition [5, 7]: -3% | growth inhibition [5, 8]: 99% (active) | growth inhibition ([5]; at 50.0 µM): 99.3% (active) | growth inhibition [6, 7]: 11% | growth inhibition [6, 8]: 96% (active) | growth inhibition ([6]; at 50.0 µM): 99.1% (active)

O=C1CSC(Cc2nc3ccccc3[nH]2)=N1
growth inhibition [1, 7]: 30% | growth inhibition [1, 8]: 79% (active) | growth inhibition ([1]; at 50.0 µM): 76.7% (active) | growth inhibition [2, 7]: 26% | growth inhibition [2, 8]: 79% (active) | growth inhibition ([2]; at 50.0 µM): 79.5% (active) | growth inhibition [3, 7]: 44% | growth inhibition [3, 8]: 87% (active) | growth inhibition ([3]; at 50.0 µM): 73% (active) | growth inhibition [4, 7]: 36% | growth inhibition [4, 8]: 55% | growth inhibition ([4]; at 50.0 µM): 69% | growth inhibition [5, 7]: 22% | growth inhibition [5, 8]: 71% (active) | growth inhibition ([5]; at 50.0 µM): 77.8% (active) | growth inhibition [6, 7]: 48% | growth inhibition [6, 8]: 90% (active) | growth inhibition ([6]; at 50.0 µM): 74.9% (active)

CC1(C)C2CCC1(CS(=O)O)C(=O)C2.[Ag] (stereo not given)
growth inhibition [1, 7]: 99% (active) | growth inhibition [1, 8]: 99% (active) | growth inhibition ([1]; at 50.0 µM): 99.2% (active) | growth inhibition [2, 7]: 100% (active) | growth inhibition [2, 8]: 99% (active) | growth inhibition ([2]; at 50.0 µM): 99.5% (active) | growth inhibition [3, 7]: 100% (active) | growth inhibition [3, 8]: 99% (active) | growth inhibition ([3]; at 50.0 µM): 99.5% (active) | growth inhibition [4, 7]: 99% (active) | growth inhibition [4, 8]: 99% (active) | growth inhibition ([4]; at 50.0 µM): 98.7% (active) | growth inhibition [5, 7]: 99% (active) | growth inhibition [5, 8]: 99% (active) | growth inhibition ([5]; at 50.0 µM): 99.5% (active) | growth inhibition [6, 7]: 100% (active) | growth inhibition [6, 8]: 99% (active) | growth inhibition ([6]; at 50.0 µM): 99.6% (active)

Cc1cc2nc3c(C)c4ccccc4c(C)n3c2cc1C
growth inhibition [1, 7]: 82% (active) | growth inhibition [1, 8]: 93% (active) | growth inhibition ([1]; at 50.0 µM): 80.8% (active) | growth inhibition [2, 7]: 69% | growth inhibition [2, 8]: 96% (active) | growth inhibition ([2]; at 50.0 µM): 87.8% (active) | growth inhibition [3, 7]: 72% (active) | growth inhibition [3, 8]: 50% | growth inhibition ([3]; at 50.0 µM): 85.3% (active) | growth inhibition [4, 7]: 73% (active) | growth inhibition [4, 8]: 94% (active) | growth inhibition ([4]; at 50.0 µM): 83.4% (active) | growth inhibition [5, 7]: 75% (active) | growth inhibition [5, 8]: 94% (active) | growth inhibition ([5]; at 50.0 µM): 86.4% (active) | growth inhibition [6, 7]: 81% (active) | growth inhibition [6, 8]: 95% (active) | growth inhibition ([6]; at 50.0 µM): 79.3% (active)

O=[N+]([O-])c1cc(Br)cc(Br)c1O
growth inhibition [1, 7]: -2% | growth inhibition [1, 8]: 19% | growth inhibition ([1]; at 50.0 µM): 61.6% | growth inhibition [2, 7]: 18% | growth inhibition [2, 8]: 45% | growth inhibition ([2]; at 50.0 µM): 49.6% | growth inhibition [3, 7]: 10% | growth inhibition [3, 8]: 38% | growth inhibition ([3]; at 50.0 µM): 40.4% | growth inhibition [4, 7]: 20% | growth inhibition [4, 8]: 41% | growth inhibition ([4]; at 50.0 µM): 82.7% (active) | growth inhibition [5, 7]: -7% | growth inhibition [5, 8]: 30% | growth inhibition ([5]; at 50.0 µM): 75.8% (active) | growth inhibition [6, 7]: 2% | growth inhibition [6, 8]: 56% | growth inhibition ([6]; at 50.0 µM): 68.4%

OC(Cn1cncn1)(Cn1cncn1)c1ccc(Cl)cc1Cl
growth inhibition [1, 7]: 66% | growth inhibition [1, 8]: 65% | growth inhibition ([1]; at 50.0 µM): 62.6% | growth inhibition [2, 7]: 62% | growth inhibition [2, 8]: 59% | growth inhibition ([2]; at 50.0 µM): 54.5% | growth inhibition [3, 7]: 38% | growth inhibition [3, 8]: 65% | growth inhibition ([3]; at 50.0 µM): 63.2% | growth inhibition [4, 7]: 71% (active) | growth inhibition [4, 8]: 77% (active) | growth inhibition ([4]; at 50.0 µM): 60.8% | growth inhibition [5, 7]: 65% | growth inhibition [5, 8]: 74% (active) | growth inhibition ([5]; at 50.0 µM): 56.7% | growth inhibition [6, 7]: 75% (active) | growth inhibition [6, 8]: 81% (active) | growth inhibition ([6]; at 50.0 µM): 48.2%

NCCNCCNCc1c2ccccc2c(CNCCNCCN)c2ccccc12
growth inhibition [1, 7]: 13% | growth inhibition [1, 8]: 13% | growth inhibition ([1]; at 50.0 µM): 36.2% | growth inhibition [2, 7]: -3% | growth inhibition [2, 8]: -3% | growth inhibition ([2]; at 50.0 µM): 90.9% (active) | growth inhibition [3, 7]: 0% | growth inhibition [3, 8]: 0% | growth inhibition ([3]; at 50.0 µM): 90.9% (active) | growth inhibition [4, 7]: 5% | growth inhibition [4, 8]: 5% | growth inhibition ([4]; at 50.0 µM): 89.7% (active) | growth inhibition [5, 7]: 7% | growth inhibition [5, 8]: 7% | growth inhibition ([5]; at 50.0 µM): 43.8% | growth inhibition [6, 7]: 17% | growth inhibition [6, 8]: 17% | growth inhibition ([6]; at 50.0 µM): 90.8% (active)
